# Data reported in PubChem BioAssay AID588852 (The Scripps Research Institute Molecular Screening Center, 2011).
# Among all 360,000 compounds or so, about 4,600 (1.3%) were called active.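 Rule for the calls: active = percent inhibition above its own plate's cutoff, namely the mean of that plate's compound wells plus 3 SD; inactive = the rest.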 Many of the other results were omitted from the sample, so actives are more common in it than they were.
# Biological target: Muscarinic acetylcholine receptor M1 (Homo sapiens) (UniProt P11229)
# Test: human M1 muscarinic receptor antagonists, primary screen, CHO-K1 cells, Fluo-8 calcium fluorescence, 1536-well (AID 588852);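 note: peak over basal fluorescence ratio during 140 s after agonist addition; 0% = ACh EC80 plus DMSO and 100% = DMSO alone without agonist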
# Details: CHO-K1 hM1, Fluo-8 calcium fluorescence, ACh EC80 antagonist; at 3 µM; stronger effect = higher value
# Sequence of Muscarinic acetylcholine receptor M1 (Homo sapiens) (P11229 whole entry, looked up): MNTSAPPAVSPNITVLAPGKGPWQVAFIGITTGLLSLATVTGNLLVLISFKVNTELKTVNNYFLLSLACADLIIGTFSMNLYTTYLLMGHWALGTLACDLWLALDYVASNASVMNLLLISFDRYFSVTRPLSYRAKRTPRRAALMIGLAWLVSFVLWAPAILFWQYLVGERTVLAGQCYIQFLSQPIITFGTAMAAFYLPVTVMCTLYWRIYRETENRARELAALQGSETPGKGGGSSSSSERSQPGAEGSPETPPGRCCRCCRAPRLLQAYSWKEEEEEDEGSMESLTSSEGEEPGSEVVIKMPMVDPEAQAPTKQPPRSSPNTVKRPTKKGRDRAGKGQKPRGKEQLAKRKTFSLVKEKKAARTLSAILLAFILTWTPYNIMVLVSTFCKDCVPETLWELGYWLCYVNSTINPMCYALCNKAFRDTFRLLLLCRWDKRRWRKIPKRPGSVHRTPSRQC
row,SMILES,inhibition
1,O=C(c1ccco1)N1CCN(CCOc2ccccc2)CC1,-9.86% (inactive)
2,CC(O)(c1cccc(F)c1)c1nc(-c2ccc3c(c2)OCO3)cs1 (stereo not drawn),1.89% (inactive)
3,COc1ccc(/C=C2\SC(=S)N(CCC(=O)N3CCOCC3)C2=O)cc1OC,-11% (inactive)
4,O=C1CCc2cc(S(=O)(=O)N3CCC(C(=O)NCc4ccccc4Cl)CC3)ccc2N1,-13.3% (inactive)
5,O=C(COc1ccccc1F)Nc1nc(-c2ccccn2)cs1,-7.13% (inactive)
6,CC(CN1CCCCC1)c1ccccc1 (stereo not drawn),-23.4% (inactive)
7,CCN1CCN(CCNC(=O)c2ccc(/C=C3/Sc4ccccc4N(Cc4cccc(C)c4)C3=O)cc2)CC1,35.2% (active)
8,O=C(c1cc(Cl)cc(Cl)c1)N1CCC(=O)N(C(COCc2ccccc2)Cc2ccccc2)CC1 (stereo not drawn),7.3% (inactive)
9,CCN(CC(=O)N1CCCC1)S(=O)(=O)c1ccc(F)cc1,-13% (inactive)
10,Cc1cc(=O)oc2cc(OCC3CC(c4ccccc4Cl)=NO3)ccc12 (stereo not drawn),-6.21% (inactive)
11,CC1=C(C(=O)N(C(C)C)C(C)C)CC(CC(=O)NCCCCc2ccccc2)C(=O)N1CCC1=CCCCC1 (stereo not drawn),-20.5% (inactive)
12,Cc1nn(-c2ccccc2)c2sc(C(=O)N(Cc3ccco3)C(C)C(=O)NC(C)(C)C)cc12 (stereo not drawn),-7.09% (inactive)
13,O=S1(=O)CCN(Cc2ccccc2)CC1,-8.4% (inactive)
14,CC(C)CCNC(=O)c1[nH]c(C(F)(F)F)nc1-c1ccccc1,-26.6% (inactive)
15,CC(C)c1cccc(C(C)C)c1Nc1cn[nH]c1,-0.55% (inactive)
16,NCCCCC(C(=O)O)N(C(=O)OCc1ccccc1)C(=O)OCc1ccccc1 (stereo not drawn),2.44% (inactive)
17,CCCCC[C@@H]1C=C(C(=O)OCC)[C@H](c2ccccc2)N1S(=O)(=O)c1ccc(C)cc1,7.33% (inactive)
18,c1ccc2cc3[nH]c(CN4CCCCC4)nc3cc2c1,-5.8% (inactive)
19,CN(Cc1cnccn1)C(=O)c1cc(COc2cccc(C(F)(F)F)c2)on1,-11.2% (inactive)
20,O=C(Cc1ncc(C(F)(F)F)cc1Cl)Nc1cccc(Br)c1,0.3% (inactive)

row,SMILES,inhibition
1,COc1ccc(NC(=O)C2Cc3c(-c4ccc5c(c4)OCO5)ccnc3O2)cn1 (stereo not drawn),-14.1% (inactive)
2,O=C(OCc1nnc(-c2ccccc2)o1)c1cc(=O)[nH]c2ccccc12,-2.41% (inactive)
3,CCOC(=O)[C@H]1[C@H]2COc3ccc(C)cc3[C@@H]2N2C(=O)CN(Cc3ccc(F)cc3)C(=O)[C@@]12C,35.9% (active)
4,CCCCCCCCCCOC(=O)Cn1c(COc2cccc(OC)c2)[n+](C)c2ccccc21,58.2% (active)
5,O=C(CC[C@H]1O[C@@H](n2ccc(=O)[nH]c2=O)[C@H](O)[C@@H]1O)N[C@H](Cc1ccccc1)C(=O)NCc1ccco1,-4.88% (inactive)
6,Cc1cc(OC(=O)c2ccc(Cl)cc2)cc(=O)n1C,-25.4% (inactive)
7,O=C(Nc1ccc(S(=O)(=O)Nc2nccs2)cc1)c1cc(-c2ccncc2)nc2ccccc12,-10.5% (inactive)
8,CN1CCN(C2Cc3ccc(Cl)cc3Sc3ccc(F)cc32)CC1 (stereo not drawn),60% (active)
9,Cc1cccc(CN2CCC(n3nccc3NC(=O)c3ccccc3C)CC2)n1,-7.86% (inactive)
10,COc1ccc(Nc2cc(=O)n(-c3ccccc3)c3c2c(=O)n(C)c(=O)n3C)cc1,12.9% (inactive)
11,Cc1nn(CCCC(=O)NCc2ccccc2Cl)c(=O)c2nccn12,-19.9% (inactive)
12,COCC(=O)N1CCCC(C(=O)c2ccc(C(F)(F)F)cc2)C1 (stereo not drawn),-12.9% (inactive)
13,CC#CC[N+](C)(C)CCCCCC,-12.7% (inactive)
14,CCOC(=O)N1CCN(Cc2nnc(-c3ccccc3Cl)o2)CC1,-15.1% (inactive)
15,Cc1ccc(C(C)C)cc1OCCN1CCCC1,53% (active)
16,O=S1(=O)C[C@@H](N2CCN(CCO)CC2)[C@H](COCc2ccccc2)N1,8.79% (inactive)
17,Cc1cc2cc(CNC(=O)c3ccc(S(=O)(=O)N4CCOCC4)cc3)ccc2[nH]1,59.4% (active)
18,CC(CCc1ccccc1)NC(=O)c1cnc(Cl)c(Cl)c1 (stereo not drawn),2.23% (inactive)
19,CCOc1ccc(NC(=O)COc2ccc(S(=O)(=O)N3CCCC3)cc2)cc1,16% (inactive)
20,CC(=O)N1CCc2c(sc(NC(=O)CCS(=O)(=O)c3ccc(C)cc3)c2C(N)=O)C1,-9.37% (inactive)

row,SMILES,inhibition
1,CCCCOC(=O)c1ccc(N2C(=O)CC(N3CCN(C/C=C/c4ccccc4)CC3)C2=O)cc1 (stereo not drawn),23.9% (active)
2,CSc1ccccc1C(=O)Nc1cccc(C(C)=O)c1,0.3% (inactive)
3,O=C(Nc1c2c(nn1-c1ccccc1)CS(=O)(=O)C2)C1CCCC1,-10.8% (inactive)
4,O=C(CSc1nnc2c(n1)[nH]c1ccccc12)NC1CCCCC1,-3.99% (inactive)
5,Cc1ccc(-c2ccc(=O)n(Cc3ccc(F)cc3Cl)n2)cc1,-14.4% (inactive)
6,COc1cccc(CNc2nc(NCc3cccs3)nc3ccsc23)c1,51.9% (active)
7,CCCCOc1ccc(CON(C(C)=O)C(C)=O)cc1Cl,6.46% (inactive)
8,CCCC(O)(c1ccc(OC)cc1)C(CN(C)C)c1ccccc1 (stereo not drawn),-7.01% (inactive)
9,COc1ccc(NC(=O)NC2CC3CCCC(C2)N3Cc2ccccc2)cc1 (stereo not drawn),1.24% (inactive)
10,Cc1ccccc1CN1C(=O)c2ccccc2Sc2ccc(C(=O)NCCCN3CCOCC3)cc21,-18.2% (inactive)
11,COc1ccc(OCCNS(=O)(=O)Cc2ccccc2)cc1,-0.06% (inactive)
12,COc1cccc(NC(=O)Nc2nnc(N3CCCCC3C)s2)c1 (stereo not drawn),-9.08% (inactive)
13,CCC(C)Sc1nc2c(cnn2-c2ccc(F)cc2)c(=O)[nH]1 (stereo not drawn),-10.5% (inactive)
14,Cc1ccc(C)c(N2CCN(C(=O)CCCCCn3c(=S)[nH]c4ccc(N5CCOCC5)cc4c3=O)CC2)c1,39.5% (active)
15,Cc1cc(Br)cn2c(Cc3cccc(F)c3)c(-c3cccc(Br)c3)nc12,-3.87% (inactive)
16,CCOC(=O)c1[nH]c2ccc(OC)cc2c1NC(=O)N1CCOCC1,-21.5% (inactive)
17,Cc1cccc(C)c1-n1nnnc1C(CCc1ccccc1)N1CCN(C/C=C/c2ccccc2)CC1 (stereo not drawn),-27.1% (inactive)
18,Cc1ccc(C)c(NC(=O)CN(C)C(=O)COc2ccc3ccccc3c2)c1,-15% (inactive)
